Screens deposited in PubChem BioAssay by National Center for Advancing Translational Sciences (NCATS).
JMJD2A Tudor: JMJD2A Tudor domain (human) inhibition | AlphaScreen JMJD2A-Tudor / H3K4me3 peptide binding | O75164 | AID 504339 | Potency, µM (doses to about 114 µM), for the others: at the highest dose activity change, negative = inhibition, most hits filed as inhibitors | hit rate 4.4% among 390,000; also: % is scaled to controls: 0 for no effect and ±100 for the full control effect; nearly all actives have a fitted effect of over 50% in size
G9a inh: inhibitors of human histone lysine methyltransferase G9a | Q96KQ7 | hit rate 8.8% among 350,000 | AID 504332 | Potency, µM (series often up to 102 µM), for inactives: top-dose activity, negative = inhibition, usual class: inhibitors | G9a H3K9 monomethylation, AlphaScreen, 2 h; also: % is scaled to controls: 0 for no effect and ±100 for the full control effect; nearly all actives have a fitted effect of over 75% in size
Target sequence (Q96KQ7 913-1193 limits assumed): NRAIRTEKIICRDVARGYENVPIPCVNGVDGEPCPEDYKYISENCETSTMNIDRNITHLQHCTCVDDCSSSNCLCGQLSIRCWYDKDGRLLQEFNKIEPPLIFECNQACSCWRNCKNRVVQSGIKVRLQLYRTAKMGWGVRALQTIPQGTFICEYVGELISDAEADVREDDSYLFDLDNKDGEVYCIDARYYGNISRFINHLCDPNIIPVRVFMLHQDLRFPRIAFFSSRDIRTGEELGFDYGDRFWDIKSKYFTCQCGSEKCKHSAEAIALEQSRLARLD
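Compounds were preincubated with 20 nM G9a for 15 min, after which biotinylated H3K9 peptide (500 nM) and SAM (20 uM) started a 2 h room-temperature reaction. Monomethylated product was quantified by antibody-based AlphaScreen chemiluminescence.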
BAZ2B block: inhibitors of human BAZ2B bromodomain | Potency, µM (highest dose often 114 µM), for the others: at the highest dose activity change, negative = inhibition, hits mostly inhibitors | Q9UIF8 | AlphaScreen BAZ2B-H3K14Ac peptide displacement | hit rate 4.4% among 360,000; also: % is scaled to controls: 0 for no effect and ±100 for the full control effect; nearly all actives have a fitted effect of over 60% in size
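Multi-concentration screen (max 110 uM) measuring displacement of acetylated histone H3 peptide from BAZ2B by AlphaScreen, using 50 nM protein, 50 nM peptide and 10 ug/mL streptavidin donor plus Ni-chelate acceptor beads.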
HP1b chromo inh: inhibitors of HP1-beta chromodomain binding to methylated histone tails. P83916. AlphaScreen HP1-beta / biotin-H3K9me3 peptide binding. Potency, µM (highest dose often 114 µM), for inactives: top-dose activity change, negative = inhibition, most hits filed as inhibitors. hit rate 0.56% among 390,000. AID 540317; also: nearly all actives have a fitted effect of over 70% in size
Target sequence (P83916 whole entry, looked up): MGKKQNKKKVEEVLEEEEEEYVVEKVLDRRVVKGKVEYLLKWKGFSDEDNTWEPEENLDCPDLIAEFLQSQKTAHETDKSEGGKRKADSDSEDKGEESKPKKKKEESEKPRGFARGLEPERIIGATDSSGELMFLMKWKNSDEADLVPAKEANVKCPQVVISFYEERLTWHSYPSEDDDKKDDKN
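AlphaScreen: HP1-beta (50 nM) preformed 30 min with biotin-H3(1-18)K9me3 peptide (50 nM) in PBS pH 7.4, 0.01% Tween-20. Compound added for 30 min at RT, then streptavidin donor/nickel chelate acceptor beads (10 ug/mL) for 30 min.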
12-LOX inh: blocks human arachidonate 12S-lipoxygenase; purified 12hLO, xylenol orange hydroperoxide absorbance; Potency, µM (doses to about 108 µM), for inactives: at the top dose activity change, negative = inhibition, most hits filed as inhibitors; hit rate 1.1% among 580,000; AID 1671190; also: % is scaled to controls: 0 for no effect and ±100 for the full control effect
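Purified human 12hLO (150 nM final) in 25 mM Hepes, 0.01% Triton X-100, pH 7.0 was preincubated 15 min at room temperature with compound. Then 40 uM arachidonic acid was added, 30 min. Hydroperoxide was read by Fe-XO absorbance ratio 573/405 nm.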
Sfp PPTase inh: blocks B. subtilis Sfp PPTase activity; Q9F4F7; hit rate 3.5% among 310,000; Potency, µM, inactives show largest response in the series, negative = inhibition, usual class: inhibitors; Biochemical Sfp PPTase activity, qHTS;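 also: the enzyme is Sfp with the accession as filed and its product quenches rhodamine fluorescence; 0% = enzyme reaction without inhibitor and -100% = no enzyme wells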
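Fluorescence-quenching assay: 15 nM Sfp-PPTase preincubated 15 min at room temperature with compound, then 5 uM rhodamine-CoA and 12.5 uM BHQ-2-labelled YbbR peptide added. Fluorescence (ex 525/em 598 nm) read at start and after 30 min; difference gives rate.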
* marks the source's active call; other numbers are inactive results; ? = inconclusive; . = not tested or not shown; ! = not confirmed by another sample; [ ] = dose if it differs, or a comment. The list is not random: actives were taken first. Their share in the collection is about 8.7%. Calls follow the shape of the dose curve; as a rule, active = well fitted curve in the direction sought with a large enough effect; inconclusive = small, poorly fitted or top-dose-only effect, or another doubt; inactive = no such curve, though single readings can be large; an effect the other way counts as inactive or inconclusive. Potency is read from the fitted curve at half-maximal effect.

SMILES	JMJD2A Tudor	G9a inh	BAZ2B block	HP1b chromo inh	12-LOX inh	Sfp PPTase inh
Cc1cc(=O)n2[nH]c(SCc3ccccc3)nc2n1	19%	13%	2%	26%	0%	8%
CCOc1ccc(NC(=O)CN(C)C(=O)c2ccc(N3CCCCCC3)c([N+](=O)[O-])c2)cc1OCC	50µM*	13%[2.33 µM]	?	-37%	13%	.
COC(=O)C1=C(C(=O)OC)[C@@H]2N(C)c3ccc(OC)cc3[C@@]23C[C@@H](C(=O)OC)N(C(=O)CC(C)C)C3=N1	50µM*	.	.	?	-28%	-14%
COc1cccc(C(=O)/C(=C/c2ccco2)c2nc3ccccc3o2)c1	.	.	.	.	40µM*	.
Cc1cccc(C)c1Nc1nnc(SCC(=O)NCc2cccs2)s1	-11%	3%[59 µM]	3%	34%	4%	-7%
CCC(NC(=O)NC12CC3CC(CC(C3)C1)C2)c1ccc(Cl)cc1 (stereo unspecified)	.	.	.	.	6%	.
CC(C(=O)Nc1ccccc1C(=O)N1CCCC1)n1nnc2ccccc21 (stereo unspecified)	-11%	18µM*	5%	3%	-21%	-8%
COc1cccc(-c2cc3c(=O)n(CC(O)c4cccc(C#N)c4)ccn3n2)c1 (stereo unspecified)	.	.	.	.	10%	.
S=C1NC2=C(CCCC2=C2SCCS2)C(c2ccccc2)N1 (stereo unspecified)	?	10µM*	?	-16%	?	-7%
COc1ccc2nc(NC(=O)CSCc3c(C)noc3C)sc2c1	-15%	?	-8%	25%	-12%	.
COc1cc(/C=C2\C(=N)N3N=C(C)SC3=NC2=O)cc(Cl)c1OCCOc1ccc(NC(C)=O)cc1	-6%	-2%	79µM*	14%	0%	-8%
CCC1(C)N([O-])C(C)=C(c2ccccc2)[N+]1=O (stereo unspecified)	-8%	-3%[12.7 µM]	2%	30%	156%	12%
CCN1C(=O)/C(=C/c2ccc(N3CCCC3)cc2)NC1=S	?	3.2µM*	25µM*	?	?	1%
COc1ccc(-c2ccc(C(=S)N3CCN(C(C)=O)CC3)o2)cc1	?	6.3µM*	?	?	14µM*	13µM*
Cc1cccc(S(=O)(=O)Nc2nc3ccccc3nc2Nc2ccc3c(c2)OCO3)c1	?	45µM*	?	-17%	11%	-14%
COc1cc(OC)cc(C(=O)N[C@H](C(=O)Nc2ccccc2N2CCOCC2)C(C)C)c1	0%	5%[59 µM]	-14%	8%	0%	9%
Cc1cccc(C(=O)NCC(=O)OCCOc2ccccc2Cl)c1	3%	14%[2.33 µM]	4%	45%	-9%	.
O=C(CSc1nc2cc(Cl)ccc2s1)NC1CCCC1	.	.	.	.	20%	.
Nc1ccc([N+](=O)[O-])c2ncccc12	.	.	.	.	-29%	.
Cc1ccc(N2CCN(c3ncccc3[N+](=O)[O-])CC2)c(C)c1	40µM*	18µM*	28µM*	?	-1%	1%
CCCCC1=CC2=C(c3ccco3)C(=O)C(C)(OC(=O)c3ccc(OC)cc3)C(=O)C2=CN1CCOC (stereo unspecified)	?	?	40µM*	-38%	-5%	-7%
COc1ccc(CNC(=O)COC(=O)c2cncc(Br)c2)cc1	-14%	40µM*	-17%	29%	-24%	14%
O=C(N/N=C/c1ccc(N2CCCCC2)o1)c1ccccc1	50µM*	10µM*	-9%	?	-20%	-107%
CCC(C)Nc1nc(N)c([N+](=O)[O-])c(NCc2ccccc2)n1 (stereo unspecified)	56µM*	-23%	?	?	-20%	-8%
COc1ccc2c(c1)cc(CNc1ccc(OC)c(OC)c1)c(=O)n2CC(=O)Nc1ccc(F)cc1	-34%	2.8µM*	?	2%	0%	.
SMILES	JMJD2A Tudor	G9a inh	BAZ2B block	HP1b chromo inh	12-LOX inh	Sfp PPTase inh
Oc1c(C(c2ccc(Cl)cc2Cl)N2CCN(c3ccccc3)CC2)sc2nc(-c3ccco3)nn12 (stereo unspecified)	-28%	11µM*	-15%	22%	-23%	.
CC(C)c1nnc(NC(=O)c2ccc3ccccc3n2)s1	.	.	.	.	-2%	.
O=C1C(Cl)=C(N2CCOCC2)C(=O)N1c1cccc(C(F)(F)F)c1	-12%	79µM*	8%	72%	-7%	-1%
NC(=O)CC[C@@H]1NC(=O)[C@H](CO)NC(=O)c2cc([N+](=O)[O-])cc(I)c2NCC[C@@H](C(N)=O)NC(=O)[C@H](Cc2ccc(O)cc2)NC1=O	.	7.9µM*	56µM*	.	.	-21%
Cc1ccc2c(CN3CCN(c4cccc(Cl)c4)CC3)cc(=O)oc2c1	.	.	.	.	-1%	.
O=c1cc(N=Nc2ccc(Cl)cc2)[nH]c(=O)[nH]1	-7%	45µM*	2%	23%	-10%	-27%
CO[C@H]1C=CO[C@@]2(C)Oc3c(C)c(O)c4c(O)c(c5c(c4c3C2=O)NC2(CCN(CC(C)C)CC2)N=5)=NC(=O)C(C)=CC=C[C@H](C)[C@H](O)[C@@H](C)[C@@H](O)[C@@H](C)[C@H](OC(C)=O)[C@@H]1C	.	?	40µM*	.	.	9%
C=C(C)Cn1c(CCn2c3ccccc3c3ccccc32)n[nH]c1=S	-27%	?	-32%	31%	?	6%
S=c1[nH]nc2nnc3ccccc3n12	-19%	3.2µM*	?	-5%	?	56µM*
O=C1C2CC=C(Cl)CC2C(=O)N1c1ncn[nH]1 (stereo unspecified)	89µM*	?	56µM*	39%	?	6%
CCOc1ccc(NC(=O)CN(C)C(=O)c2ccc(N3CCOCC3)c([N+](=O)[O-])c2)cc1OCC	-14%	-8%[12.7 µM]	-24%	14%	?	4%
CCOCc1[nH]c(=S)[nH]c(=O)c1Cc1ccc(OCC)cc1	-7%[11.4 µM]	.	0%	3%	?	?
CCOc1ccccc1NC(=O)c1csc(C)c1C	48%	35µM*	20%	91%	?	4%
N#CC1(NC(=O)c2csc(-c3cccc(Cl)c3)n2)CCC1	.	.	.	.	24%	.
Cc1cc(NCCCn2ccnc2)n2nc(-c3ccc(Cl)cc3)cc2n1	?	.	45µM*	4%	-1%	-15%
Cc1ccccc1NC(=O)CSc1nc2ncc(Cl)cc2[nH]1	0%	?	-8%[57.1 µM]	45%	16%	-7%
CCOc1ccccc1NC(=O)c1nc[nH]c1C(=O)Nc1ccccc1OCC	-20%	13µM*	56µM*	-2%	.	-7%
CC(=O)Nc1scc(C)c1-c1nc2ccccc2s1	74%	54%	48%	123%	?	-18%
COCC(C)Nc1nc(C)c(C(C)=O)s1 (stereo unspecified)	-1%[57.1 µM]	45µM*	?	28%	?	16%
CCOC(=O)c1c(C)n(C)c2cc(Br)c(OC)cc12	8%	12%	10%	42%	-7%	15%
CC1=NN(c2ccc(Cl)cc2)C(=O)C1C(c1ccccc1O)c1c(C)[nH]n(-c2ccc(Cl)cc2)c1=O (stereo unspecified)	56µM*	4µM*	35µM*	?	.	30%
Cc1nnsc1C(=O)NNc1c(Cl)cccc1Cl	-8%	8.9µM*	4%	33%	?	-1%
CCOc1ccc(CCNC(=O)C2CCN(C(=O)N(C)C)CC2)cc1OCC	89µM*	-6%[59 µM]	2%	10%	14%	9%
COc1cccc(CN[C@@H]2CCC[C@@H](C(=O)NC3CC3)CC(=O)N(C)C2)c1	.	.	.	.	4%[176 µM]	.
CCc1ccc(-n2nc3cc(C)c(NC(=O)c4cccc5ccccc45)cc3n2)cc1	4%	?	-17%	29%	-21%	.
